The source of these data is PubChem BioAssay (NCATS).

In experiment [1] the target is Vitamin D3 receptor (Homo sapiens) (UniProt P11473). Kind of experiment: qHTS for Inhibitors of the vitamin D receptor (VDR): Hit Validation in Primary Screen (AID 602199). Further: potency means the concentration at half of the fitted maximal effect. The following applies: VDR-coactivator inhibition assay, qHTS confirmation. The method, boiled down:
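Fluorescence polarization assay of VDR binding to Alexa 647-labelled SRC2-3 coactivator peptide: 800nM VDR with 5uM LG19078 agonist, compounds, 2 h at room temperature, read Ex 620 nm/Em 688 nm.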
(Quantitative high-throughput screening tests each substance at several concentrations.)

The target is the same in experiment [2]. Kind of experiment: qHTS for Inhibitors of the vitamin D receptor (VDR): Hit Validation using a Fluorescein Assay (AID 602200). Further: potency means the concentration at half of the fitted maximal effect. As to conditions: VDR-coactivator binding, fluorescein fluorescence polarization. The method, boiled down: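 Fluorescence polarization (Ex 495 nm/Em 520 nm) read after 2 h at room temperature, reporting disruption of binding between 1.5 uM VDR-LBD, liganded by 5 uM LG19078, and 5 nM fluorescein-labelled SRC2-3 coactivator peptide (final concentrations).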

A short description of experiment [3]: qHTS for Inhibitors of the vitamin D receptor (VDR): Hit Validation using a Texas Red Assay (AID 602201). Further: potency means the concentration at half of the fitted maximal effect. The following applies: VDR coregulator binding, Texas Red fluorescence polarization, agonist-bound VDR ligand-binding domain; series mostly up to 57.1 µM. Summed up:
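Fluorescence polarization (Ex 595/Em 615 nm) of Texas Red (7 nM) with 1.5 uM VDR-LBD and LG19078 (final concentrations). Compounds were incubated for 2 hours at room temperature.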

Experiment [4] deals with Vitamin D3 receptor (Homo sapiens) (UniProt P11473). In words: qHTS for Inhibitors of the vitamin D receptor (VDR): Hit Validation using a Beta-Lactamase Assay (AID 602202). Further: potency means the concentration at half of the fitted maximal effect. As to conditions: VDR beta-lactamase reporter cells, FRET ratio, cells co-treated with VDR agonist LG190178; series mostly up to 46.1 µM. The method, boiled down: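 Stably transfected HEK293 cells express a VDR–GAL4 DNA-binding-domain fusion driving a UAS beta-lactamase reporter, stimulated by agonist LG190178. Compounds were added 4 h after plating and incubated 18 h. A FRET beta-lactam substrate was then added for 2 h and cleaved substrate emission read at 447 nm.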

Experiment [5] addresses Peroxisome proliferator-activated receptor gamma (Homo sapiens) (UniProt P37231). Kind of experiment: qHTS assay for small molecule agonists of peroxisome proliferator-activated receptor gamma signaling (AID 588536; active means well fitted curve in the direction sought with a large enough effect in the signal ratio, with a control signal flat, not every such curve was filed as active; the % refers to the signal ratio;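 further: 0% = DMSO basal wells and 100% = rosiglitazone at 2 µM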). The following applies: HEK293 PPARg-UAS-bla, beta-lactamase ratio, 16 h, percent of rosiglitazone response, DMSO as zero; series mostly up to 76.7 µM. Summed up: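 This is an agonist-mode beta-lactamase reporter assay in HEK293 PPAR-gamma-UAS-bla cells with 1% charcoal/dextran FBS. Compound titrations ran 16 h at 37 C before CCF4 detection. EC50 and efficacy are Hill fits scaled to 2 uM rosiglitazone (100%) and DMSO basal.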

For experiment [6], the target named is Thyroid hormone receptor beta (Homo sapiens) (UniProt P10828). Kind of experiment: qHTS assay for small molecule antagonists of thyroid hormone receptor beta signaling (AID 588547; active means well fitted inhibition curve with a large enough effect in the signal ratio, with a control signal flat, not every such curve was filed as active; the % refers to the signal ratio;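 further: cells stimulated with 0.4 nM T3 agonist during compound exposure; on the % scale 0 is the no-effect control and ±100 the full control effect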). The following applies: TR-UAS-bla HEK293, beta-lactamase ratio, antagonist mode, 18 h. Summed up: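 TR-UAS-bla GripTite HEK293 cells in 2% charcoal/dextran FBS medium were preincubated 4 h at 37 C, given compound (0.59 nM to 92 uM) plus 0.4 nM T3 (final) for 18 h, then CCF4 for 2 h at RT; Hill fit gave IC50.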

Experiment [7] is described as follows: qHTS assay for small molecule agonists of retinoid X receptor alpha signaling (AID 588544). The following applies: HEK293T RXRa-UAS-bla, beta-lactamase reporter, 18 h; 530 nm emission.
A short description of experiment [8]: qHTS assay for small molecule agonists of the antioxidant response element (ARE) signaling pathway (AID 651741; active means well fitted activation curve with a large enough effect in the signal ratio; the % refers to the signal ratio; further: potency means the concentration at half of the fitted maximal effect; on activation: % of control where 0% means no effect). The following applies: HepG2 ARE-bla reporter, beta-lactamase FRET ratio, 16 h; series mostly up to 96 µM. Summed up:
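Beta-lactamase reporter expression driven by the antioxidant response element in HepG2 cells was detected by fluorescence with LiveBLAzer B/G FRET substrate (2 h, room temperature) following 16 h compound treatment at 37 C.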

Experiment [9] deals with Peroxisome proliferator-activated receptor gamma (Homo sapiens) (UniProt P37231). Kind of experiment: qHTS assay for small molecule antagonists of peroxisome proliferator-activated receptor gamma signaling (AID 588537; active means well fitted inhibition curve with a large enough effect in the signal ratio, with a control signal flat, not every such curve was filed as active; the % refers to the signal ratio;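 further: reporter cells co-stimulated with 50 nM rosiglitazone agonist during compound treatment; % of control where 0% means no effect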). As to conditions: HEK293 PPARg-UAS-bla, beta-lactamase ratio, antagonist mode; series mostly up to 76.8 µM. Summed up: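 HEK293 cells, PPAR-gamma-UAS-bla, 3000/well. Pre-incubation 6-6.5 h, 37 C. Compound titration with rosiglitazone 50 nM final, 16 h. CCF4 dye, 2 h RT, dual-emission fluorescence.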

Experiment [10] deals with RecQ-like DNA helicase BLM (Homo sapiens) (UniProt P54132). In words: qHTS for Inhibitors of WRN Helicase: BLM Helicase Counterscreen for WRN Inhibitors (AID 720503).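 Further: plate controls were DMSO vehicle for no effect and enzyme-free control wells for full effect; nearly all actives have a fitted effect of over 60% in size.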 As to conditions: Recombinant BLM helicase DNA unwinding, red fluorescence; series mostly up to 57.1 µM. The method, boiled down:
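Reactions were started with 100 nM DNA substrate and 2 mM ATP (final) after compound and 1 nM BLM stood 15 min at room temperature in Tris-HCl pH 8.0 buffer with NaCl, MgCl2, DTT and Tween-20. Two red-fluorescence reads 15 min apart were normalized against DMSO and no-enzyme wells.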

Experiment [11] has as its target DNA polymerase iota (Homo sapiens) (UniProt Q9UNA4). Kind of experiment: qHTS for Inhibitors of Polymerase Iota: Confirmatory Assay for Cherry-picked Compounds (AID 720496). Further: potency means the concentration at half of the fitted maximal effect. The following applies: Pol iota primer extension, TAMRA/BHQ fluorescence. Summed up:
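Extension of a quenched TAMRA-reporter/BHQ-2-template DNA substrate (50 nM) by 10 nM Pol iota after 15 min compound preincubation. Strand-displacement fluorescence (525/598 nm) was read kinetically at 0 and 10 min. Buffer-only wells served as negative control.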

The target in experiment [12] is Bifunctional 3'-5' exonuclease/ATP-dependent helicase WRN (Homo sapiens) (UniProt Q14191). In words: qHTS for Inhibitors of WRN Helicase: Confirmatory Assay for Cherry-picked Compounds. (AID 720497). Further: nearly all actives have a fitted effect of over 65% in size. As to conditions: WRN helicase DNA unwinding, fluorescence kinetic; series mostly up to 57.1 µM. Summed up:
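WRN (20 nM) was preincubated 15 min at RT with compound, then started with 100 nM forked duplex oligonucleotide and 2 mM ATP. Unwinding was read kinetically by red fluorescence (ex 525/em 598 nm), normalized to enzyme-free and uninhibited controls.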

Experiment [13] deals with DNA polymerase eta (Homo sapiens) (UniProt Q9Y253). Kind of experiment: qHTS for Inhibitors of Polymerase Eta: Confirmatory Assay for Cherry-picked Compounds (AID 720502). Further: potency means the concentration at half of the fitted maximal effect. The following applies: Pol eta primer extension, TAMRA/BHQ fluorescence, 10 min. Summed up:
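Enzyme at 10 nM is mixed with pin-transferred compound and left 15 min at room temperature. Substrate (50 nM final) is then added, and plates are read at 0 min and after 10 min.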

Values joined by “and” are separate entries in the source; they are usually repeats but may differ in a detail not shown here. Equal values may be shown once. Records with an inconclusive call do not appear. The list shows a part of the results. Active and inactive are the calls of the source. Unless noted, the call rests on the fitted dose curve; in most records, active means well fitted curve in the direction sought with a large enough effect; inconclusive means small, poorly fitted or top-dose-only effect, or another doubt; inactive means no such curve, though single readings can be large; an effect the other way counts as inactive or inconclusive.

Sequence of Thyroid hormone receptor beta (Homo sapiens) (P10828 whole entry, looked up): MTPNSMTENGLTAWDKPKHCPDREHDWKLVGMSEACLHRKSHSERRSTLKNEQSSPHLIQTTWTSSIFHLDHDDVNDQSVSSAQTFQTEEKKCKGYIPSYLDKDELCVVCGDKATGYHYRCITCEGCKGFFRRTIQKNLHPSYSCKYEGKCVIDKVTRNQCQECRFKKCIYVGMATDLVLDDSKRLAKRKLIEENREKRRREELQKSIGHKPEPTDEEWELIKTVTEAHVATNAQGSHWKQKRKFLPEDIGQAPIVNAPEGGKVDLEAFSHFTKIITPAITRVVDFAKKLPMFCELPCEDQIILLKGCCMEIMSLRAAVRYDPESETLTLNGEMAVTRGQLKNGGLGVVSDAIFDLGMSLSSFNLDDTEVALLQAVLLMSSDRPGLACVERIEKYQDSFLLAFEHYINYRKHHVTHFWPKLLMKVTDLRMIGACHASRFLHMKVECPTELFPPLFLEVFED
Sequence of Vitamin D3 receptor (Homo sapiens) (P11473 whole entry, looked up, the tested form may be a part): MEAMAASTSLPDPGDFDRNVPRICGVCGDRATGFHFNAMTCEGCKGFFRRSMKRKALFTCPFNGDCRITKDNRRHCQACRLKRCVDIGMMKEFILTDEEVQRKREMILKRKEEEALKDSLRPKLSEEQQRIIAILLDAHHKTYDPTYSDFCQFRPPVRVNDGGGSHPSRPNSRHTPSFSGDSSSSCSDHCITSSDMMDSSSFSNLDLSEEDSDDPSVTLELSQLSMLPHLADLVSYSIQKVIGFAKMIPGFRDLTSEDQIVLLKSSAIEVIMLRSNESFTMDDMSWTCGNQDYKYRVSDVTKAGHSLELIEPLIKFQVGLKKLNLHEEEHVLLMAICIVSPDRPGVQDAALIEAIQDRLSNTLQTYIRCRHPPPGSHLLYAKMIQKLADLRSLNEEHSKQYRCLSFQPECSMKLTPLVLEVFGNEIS
Sequence of Peroxisome proliferator-activated receptor gamma (Homo sapiens) (P37231 whole entry, looked up): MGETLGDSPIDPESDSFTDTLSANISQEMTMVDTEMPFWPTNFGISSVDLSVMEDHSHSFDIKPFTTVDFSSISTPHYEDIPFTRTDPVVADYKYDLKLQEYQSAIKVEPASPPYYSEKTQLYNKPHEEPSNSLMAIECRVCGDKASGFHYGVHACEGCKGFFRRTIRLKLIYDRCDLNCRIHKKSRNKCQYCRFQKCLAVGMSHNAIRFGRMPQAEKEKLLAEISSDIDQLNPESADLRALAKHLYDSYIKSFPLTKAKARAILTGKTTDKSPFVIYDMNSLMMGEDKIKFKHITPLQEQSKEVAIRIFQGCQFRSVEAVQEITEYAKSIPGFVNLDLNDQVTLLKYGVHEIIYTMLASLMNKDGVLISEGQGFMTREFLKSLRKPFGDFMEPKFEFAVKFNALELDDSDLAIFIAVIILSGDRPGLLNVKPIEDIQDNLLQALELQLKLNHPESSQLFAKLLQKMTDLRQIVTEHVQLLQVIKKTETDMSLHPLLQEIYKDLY
Sequence of RecQ-like DNA helicase BLM (Homo sapiens) (P54132 whole entry, looked up): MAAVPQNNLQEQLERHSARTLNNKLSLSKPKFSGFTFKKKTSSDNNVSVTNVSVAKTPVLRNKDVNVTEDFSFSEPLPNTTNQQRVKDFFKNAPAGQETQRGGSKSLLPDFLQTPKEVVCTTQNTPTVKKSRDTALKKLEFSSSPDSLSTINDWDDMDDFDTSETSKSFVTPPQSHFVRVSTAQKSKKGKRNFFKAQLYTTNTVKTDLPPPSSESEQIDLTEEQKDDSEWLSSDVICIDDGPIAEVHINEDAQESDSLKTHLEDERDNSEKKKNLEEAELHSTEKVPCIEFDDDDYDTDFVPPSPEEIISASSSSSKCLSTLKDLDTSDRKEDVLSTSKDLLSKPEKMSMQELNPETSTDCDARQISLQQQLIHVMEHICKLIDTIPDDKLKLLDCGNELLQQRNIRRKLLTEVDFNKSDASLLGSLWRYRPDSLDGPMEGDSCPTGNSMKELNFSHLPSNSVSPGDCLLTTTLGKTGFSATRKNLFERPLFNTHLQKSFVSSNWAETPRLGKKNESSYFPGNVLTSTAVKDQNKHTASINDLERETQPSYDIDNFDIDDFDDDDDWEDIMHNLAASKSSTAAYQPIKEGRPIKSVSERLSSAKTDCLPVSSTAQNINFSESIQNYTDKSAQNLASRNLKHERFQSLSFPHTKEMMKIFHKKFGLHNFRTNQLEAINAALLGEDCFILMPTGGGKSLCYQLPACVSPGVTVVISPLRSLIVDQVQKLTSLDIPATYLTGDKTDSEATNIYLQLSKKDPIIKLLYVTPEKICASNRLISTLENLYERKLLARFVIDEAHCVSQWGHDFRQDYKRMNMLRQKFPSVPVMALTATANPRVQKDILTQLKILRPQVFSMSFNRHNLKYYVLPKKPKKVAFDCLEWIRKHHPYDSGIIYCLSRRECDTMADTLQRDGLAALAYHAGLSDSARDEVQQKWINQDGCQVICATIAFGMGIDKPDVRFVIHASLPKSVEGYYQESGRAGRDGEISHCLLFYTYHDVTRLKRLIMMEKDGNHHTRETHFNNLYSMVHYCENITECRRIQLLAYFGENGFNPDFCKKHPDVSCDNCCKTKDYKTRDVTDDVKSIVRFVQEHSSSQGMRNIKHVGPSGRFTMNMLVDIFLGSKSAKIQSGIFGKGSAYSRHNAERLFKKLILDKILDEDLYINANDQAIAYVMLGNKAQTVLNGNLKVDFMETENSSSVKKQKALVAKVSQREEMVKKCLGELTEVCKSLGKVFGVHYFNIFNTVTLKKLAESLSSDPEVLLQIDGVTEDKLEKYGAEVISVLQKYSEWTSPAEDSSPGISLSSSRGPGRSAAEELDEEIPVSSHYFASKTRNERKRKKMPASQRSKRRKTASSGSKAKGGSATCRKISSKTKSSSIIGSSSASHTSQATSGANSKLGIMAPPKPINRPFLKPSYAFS
Sequence of DNA polymerase eta (Homo sapiens) (Q9Y253 whole entry, looked up): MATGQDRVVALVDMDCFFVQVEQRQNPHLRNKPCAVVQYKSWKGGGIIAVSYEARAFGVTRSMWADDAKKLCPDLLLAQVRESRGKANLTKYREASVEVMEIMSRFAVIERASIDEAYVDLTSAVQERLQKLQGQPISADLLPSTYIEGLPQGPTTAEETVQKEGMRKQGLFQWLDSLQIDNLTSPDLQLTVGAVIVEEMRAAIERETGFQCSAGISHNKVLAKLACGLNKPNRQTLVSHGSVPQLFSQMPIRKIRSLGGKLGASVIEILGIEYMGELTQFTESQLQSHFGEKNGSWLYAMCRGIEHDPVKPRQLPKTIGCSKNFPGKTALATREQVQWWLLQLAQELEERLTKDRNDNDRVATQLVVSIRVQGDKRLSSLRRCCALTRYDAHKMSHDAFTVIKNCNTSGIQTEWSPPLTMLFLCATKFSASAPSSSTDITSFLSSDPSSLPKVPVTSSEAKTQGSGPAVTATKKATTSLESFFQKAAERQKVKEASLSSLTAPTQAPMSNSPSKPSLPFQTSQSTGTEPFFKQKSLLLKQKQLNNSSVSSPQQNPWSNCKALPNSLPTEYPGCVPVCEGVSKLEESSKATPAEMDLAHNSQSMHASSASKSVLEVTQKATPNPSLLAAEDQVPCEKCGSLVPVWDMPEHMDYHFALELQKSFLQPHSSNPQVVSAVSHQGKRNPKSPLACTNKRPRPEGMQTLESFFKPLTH
Sequence of DNA polymerase iota (Homo sapiens) (Q9UNA4 whole entry, looked up): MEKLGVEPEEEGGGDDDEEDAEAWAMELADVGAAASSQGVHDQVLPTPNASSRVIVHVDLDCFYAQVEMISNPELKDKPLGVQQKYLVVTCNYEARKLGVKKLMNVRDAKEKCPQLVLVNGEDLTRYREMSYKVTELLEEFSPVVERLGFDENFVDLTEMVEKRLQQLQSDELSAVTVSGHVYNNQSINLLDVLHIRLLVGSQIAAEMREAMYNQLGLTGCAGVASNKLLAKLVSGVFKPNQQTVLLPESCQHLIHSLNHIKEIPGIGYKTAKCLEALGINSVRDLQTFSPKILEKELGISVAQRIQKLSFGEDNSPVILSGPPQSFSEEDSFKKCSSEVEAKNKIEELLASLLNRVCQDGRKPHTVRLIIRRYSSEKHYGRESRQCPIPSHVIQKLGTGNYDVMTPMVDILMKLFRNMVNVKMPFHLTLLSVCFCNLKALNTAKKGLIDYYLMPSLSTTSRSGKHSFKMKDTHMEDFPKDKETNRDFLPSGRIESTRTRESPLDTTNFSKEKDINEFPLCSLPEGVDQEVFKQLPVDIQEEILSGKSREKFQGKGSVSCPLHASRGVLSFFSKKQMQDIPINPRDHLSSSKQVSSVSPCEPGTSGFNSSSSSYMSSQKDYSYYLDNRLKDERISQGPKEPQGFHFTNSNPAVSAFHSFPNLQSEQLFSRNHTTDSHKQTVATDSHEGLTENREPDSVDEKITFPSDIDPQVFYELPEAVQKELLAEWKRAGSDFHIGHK

With `CCOC(=O)c1sc(=S)n2c1[nH]c(=O)c1ccc(C(=O)OC)cc12`, the Potency was 7.94 µM (active) in [1], 6.31 µM (active) in experiment [2] and 10 µM (active) in experiment [3]. Further, the Potency entry in experiment [4] was “inactive”.
For `S=C(S)NCCNC(=S)S`, the result in [5] was inactive. Besides, the activity change % (negative = inhibition) in [6] is -7.47% (inactive).
Turning to `O=C(/C=C/c1ccc(Cl)c([N+](=O)[O-])c1)c1cccnc1`, the Potency in [1] was 2.51 µM (active); in [2], 2.51 µM (active); in experiment [3], 4.47 µM (active). Moreover, the Potency result in [4] is “inactive”.
`CS(=O)(=O)c1ccc(Cl)cc1`: in experiment [7], the max response turned out to be 0.314%. Besides, in experiment [6], the activity change % (negative = inhibition) was -10.2% (inactive). Also, the Potency entry in experiment [8] is “inactive”.
For the molecule `O=C1CCC(C2CCCCC2)CC1`, the outcome in experiment [5] was inactive. In addition, in experiment [7], the max response was -15.9%.
Consider `O=C(Nc1ccccc1)c1cc(Cl)ccc1O`, for which the Potency in [8] is 5.45 µM (active).
Consider `CCNc1nc(N)nc(Cl)n1`, for which, in experiment [7], the max response is -5.45% and -6.57%. For the same molecule, in experiment [6], the activity change % (negative = inhibition) is -8.97% (inactive). Also, the Potency result in experiment [8] is “inactive”.
Consider `CCOC(=O)NCCOc1ccc(Oc2ccccc2)cc1`, for which, in experiment [5], the outcome was inactive. For the same molecule, the Potency in [8] is 30.6 µM (active).
As to `CC1(C)C(=O)N(Br)C(=O)N1Cl`, the result in [5] was inactive. Besides, the Potency entry in [9] is “inactive”. Moreover, the max response in experiment [7] was -10%. Also, the activity change % (negative = inhibition) in experiment [6] was -12% (inactive).
As to `Clc1nc(Cl)c(Cl)c(Cl)c1Cl`, the result in experiment [5] was inactive. In addition, the Potency result in experiment [9] is “inactive”. Also, the max response in experiment [7] was -3.68%. In addition, in experiment [8], the Potency is 17.2 µM (active).
Take `Cc1sc(C(C2C(=O)CC(C)(C)CC2=O)C2C(=O)CC(C)(C)CC2=O)cc1[N+](=O)[O-]`: the Potency in [3] is 7.94 µM (active).
`CC(=O)Nc1cccc(C(=O)/C=C/c2ccc(C)cc2)c1`: in experiment [3], the Potency entry was “inactive”.
`CCN(CC)c1ccc(NC(=O)c2cccc(C)c2)cc1S(=O)(=O)Nc1ccccc1OC`: in [3], the Potency entry was “inactive”.
Regarding `O=c1[nH]c2ccccc2n2c(-c3ccccc3)nnc12`, the Potency in [1] was 9.47 µM (active). Also, the Potency result in experiment [10] was “inactive”.
With `CC(=O)N(C1=C(Cl)C(=O)c2ccccc2C1=O)c1ccc(C(=O)O)cc1`, the Potency is 7.94 µM (active) in experiment [1]; 2.82 µM (active) in experiment [2]; 3.55 µM (active) in [3]; 20.6 µM (active) in experiment [4]; 67 µM (active) in experiment [11]; 26.9 µM (active) in [13]. Further, the Potency result in experiment [12] and in experiment [10] was “inactive” throughout.
Take `O=S1OC(c2ccccc2)c2cc(Cl)ccc21` (configuration not stated): the Potency in experiment [3] is 7.08 µM (active).
Turning to `O=C(/C=C/c1ccccc1)c1ccccc1O`, the figures for the Potency in experiment [1] and in experiment [2] were 23.8 µM (active) and 14.1 µM (active), respectively. Besides, the Potency result in experiment [4] was “inactive”.
Take `CCS(=O)(=O)c1ncc(Cl)c(C(=O)N2CCN(c3cccc(Cl)c3)CC2)n1`: the Potency in experiment [3] was 2.82 µM (active).
